Bioassay records from PubChem.
This is a sample that favours compounds with a hit; in the whole collection about 3.3% have one here.
SARS PLpro yeast = blocks SARS-CoV papain-like protease in a yeast assay | S. cerevisiae expressing SARS-CoV PLpro, growth rescue | 0.19% of 330,000 active | AID 485353 | Potency, µM (top dose mostly 32.9 µM), without a hit: top-dose activity, positive = growth rescue, hits mostly activators; calls by dose curve; note: 0% is about no effect; nearly all actives have a fitted effect of over 55% in size
RE007 growth inh = less growth of the S. pombe RE007 Vpr strain; S. pombe RE007 Vpr strain, BacTiter-Glo ATP luminescence, 24 h; Potency, µM (top dose mostly 92.2 µM), for the others: top-dose activity change, negative = less growth, usual class: inhibitors; 0.21% of 360,000 active; AID 651644; active = well fitted falling curve with a large enough effect; inconclusive = small, poorly fitted or top-dose-only effect; inactive = no such curve, though single readings can be large or run the other way; note: % is set by controls: 0 for no effect and ±100 for the full control effect; nearly all actives have a fitted effect of over 50% in size
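Fission yeast RE007 carrying one integrated HIV-1 vpr copy, seeded at OD 0.01 in PMG+AL medium with 23 nL pinned compound. Grown 24 h at 30 degrees; viability read by BacTiter-Glo luminescence after 5 min.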
Tb PYK inh = inhibitors of Trypanosoma brucei pyruvate kinase. Potency, µM (highest dose often 76.8 µM), inactives show top-dose activity, negative = inhibition, most hits filed as inhibitors. 0.12% of 410,000 active. AID 624173. Q57TT1. TbPYK enzyme, Kinase-Glo Plus ATP luminescence, 45 min; note: % is set by controls: 0 for no effect and ±100 for the full control effect; nearly all actives have a fitted effect of over 50% in size
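TbPYK + substrate in 50 mM TEA pH 7.2, 100 mM KCl, 10 mM MgCl2, 0.05% BSA, 0.01% Tween-20; cpd pinned; ADP 130 uM final; 45 min RT; Kinase-Glo Plus 10 min; luminescence endpoint.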
LmPK inh = LmPK (Leishmania mexicana) enzyme inhibition; Q27686; purified LmPK, Kinase-Glo ATP luminescence, 1 h; Potency, µM (highest dose often 57.5 µM), for inactives: at the top dose activity change, negative = inhibition, actives largely listed as inhibitors; 0.37% of 290,000 active; AID 1721; note: % is set by controls: 0 for no effect and ±100 for the full control effect
Target sequence (Q27686 whole entry, looked up): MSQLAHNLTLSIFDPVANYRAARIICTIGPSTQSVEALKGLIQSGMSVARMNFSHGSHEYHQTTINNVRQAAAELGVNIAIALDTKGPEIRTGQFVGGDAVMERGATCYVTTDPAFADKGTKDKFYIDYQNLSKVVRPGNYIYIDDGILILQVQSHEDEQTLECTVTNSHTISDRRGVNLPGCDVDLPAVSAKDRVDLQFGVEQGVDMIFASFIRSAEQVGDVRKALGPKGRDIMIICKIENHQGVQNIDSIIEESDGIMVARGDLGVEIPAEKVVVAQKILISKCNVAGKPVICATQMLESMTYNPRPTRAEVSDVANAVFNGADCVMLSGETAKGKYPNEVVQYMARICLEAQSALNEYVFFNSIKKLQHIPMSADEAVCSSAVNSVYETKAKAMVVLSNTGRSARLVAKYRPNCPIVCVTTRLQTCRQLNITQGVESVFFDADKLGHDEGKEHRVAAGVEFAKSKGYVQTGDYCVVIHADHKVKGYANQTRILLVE
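Pyruvate kinase activity monitored as ATP production (luciferase luminescence). Conditions: 0.1 nM enzyme, 0.5 mM PEP, 0.1 mM ADP, 1 h, RT; normalized against uninhibited and no-enzyme wells.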
Sm TGR inh = inhibitors of Schistosoma mansoni thioredoxin glutathione reductase. Q962Y6. purified TGR, DTNB reduction, TNB absorbance 405 nm. Potency, µM (series often up to 114 µM), for inactives: at the highest dose activity change, negative = inhibition, usual class: inhibitors. 3% of 360,000 active. AID 485364; note: % is set by controls: 0 for no effect and ±100 for the full control effect; nearly all actives have a fitted effect of over 60% in size
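Kinetic colorimetric format: TGR-catalysed, NADPH-driven DTNB reduction monitored via TNB absorbance. Enzyme dispensed at 20 nM; compound exposure 15 min at room temperature before reaction start.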
NS1 function inh = blocks influenza NS1 protein function; Potency, µM (doses to about 46.1 µM), for the others: top-dose activity, positive = more growth; 0.4% of 270,000 active; AID 2326; calls by dose curve; note: actives are rising curves; nearly all actives have a fitted effect of over 50% in size
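Read-out: OD600 growth recovery of NS1-expressing budding yeast. Cells grown overnight at 30C in -URA glucose medium, washed, resuspended and diluted 1:100 in 2% galactose assay medium, pH 6.0. Same strain lacking NS1 served as positive control.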
* marks the source's active call; other numbers are inactive results; ? = inconclusive; . = not tested or not shown; [ ] = another dose, or the depositor's remark. Unless noted, calls come from the whole dose curve; as a rule, active = well fitted curve in the direction sought with a large enough effect; inconclusive = small, poorly fitted or top-dose-only effect, or another doubt; inactive = no such curve, though single readings can be large; an effect the other way counts as inactive or inconclusive. Potency is the fitted concentration of half-maximal effect.

SMILES | SARS PLpro yeast | RE007 growth inh | Tb PYK inh | LmPK inh | Sm TGR inh | NS1 function inh
CCC(c1nnnn1CC1CCCO1)N(CCN1CCOCC1)Cc1cc2cc(C)ccc2[nH]c1=O (stereo unspecified) | 1% | -12% | -6% | 2% | ? | 2.2µM*
O=c1cc(CN2CCN(Cc3ccccc3)CC2)c2cc3c(cc2o1)CCC3 | -1% | -12% | 2% | 8% | 35µM* | -3%
CC(Sc1nnc(Nc2ccccc2)s1)C(=O)Nc1nc(-c2ccccc2)cs1 (stereo unspecified) | -1% | 2% | -7% | -1% | 0% | 0%
COc1ccc(/C=C2\CC/C(=C\c3ccc(OC)c(OC)c3)C2=O)cc1OC | 1% | 5% | 0% | -14% | -2% | 11%
Cc1ccc(S(=O)(=O)NNC(=O)c2cccs2)c(C)c1 | 14% | 0% | 15% | 2% | ? | 2%
COc1ccc(OC)c(NC(=O)c2nnn(CC(=O)Nc3ccc(C(C)C)cc3)c2N)c1 | . | . | 1% | . | 4% | .
Cc1ccc(/C(=C\CN2CCCC2)c2cccc(/C=C/C(=O)O)n2)cc1 | . | . | 3% | . | . | .
Cc1ccc2nsnc2c1NC(=O)c1ccc(-c2cc(Cl)ccc2Cl)o1 | 10% | -7% | 4% | 12% | 40µM* | 17%
Cc1ccc2nsnc2c1NC(=O)Cc1ccc(Cl)cc1 | 2% | 9% | 1% | 4% | 6% | -2%
Cc1nc2cccc([N+](=O)[O-])c2n1CCCN(C)C | . | . | . | . | . | -9%
CCOC(=O)/C=C(\C)Sc1cc(O)c2ccccc2c1O | -7% | 63µM* | 7.1µM* | 10µM* | 0.79µM* | -80%
CCN1/C(=C/C=C/c2oc3ccc(-c4ccccc4)cc3[n+]2CC)Oc2ccc(-c3ccccc3)cc21 | -4% | ? | -4% | -9% | 40µM* | -42%
O=c1c(N2CCN(c3cccc(Cl)c3)CC2)csc2ccc(Cl)cc12 | . | . | 3% | . | 1% | .
N#Cc1nc(COc2ccccc2Cl)oc1NCCc1ccccc1 | . | . | 2% | . | -24% | .
O=C(NCc1ccccc1)/C(=C/c1ccco1)NC(=O)c1ccco1 | -3% | -11% | -2% | 3% | 1% | .
CN(C)c1ccc(CNC(=O)c2ccccc2NC(=O)c2nsc3ccccc23)cc1 | . | . | -13% | . | 0% | .
Cc1c(Cl)cccc1-n1c(-c2cccnc2)n[nH]c1=S | 1% | -9% | 7.1µM* | ? | -1% | 12%
O=C(COc1ccc(Cl)cc1)NCC(c1ccco1)S(=O)(=O)c1ccccc1 (stereo unspecified) | . | . | 6% | . | ? | .
CCOc1cc(CNc2ccccc2SC)ccc1O | 1% | . | . | -8% | 8.9µM* | 2%
Nc1nc(N)c2c(ccc3c2ccn3Cc2cccc([N+](=O)[O-])c2)n1 | . | 5.6µM* | 1% | . | . | .
COc1cccc(CN2CCN(Cc3ccc4c(NC(C)=O)cccc4n3)CC2CCO)c1 (stereo unspecified) | 1% | -8% | 1% | 9% | 20µM* | -1%
CCCCn1c(N)c(N(CCOC)C(=O)c2ccc(N3C(=O)CCC3=O)cc2)c(=O)[nH]c1=O | ? | 4% | -5% | . | -1% | .
CCOC(=O)c1c(C)oc2nc(C)nc(N(C)Cc3ccccc3)c12 | . | . | -4% | . | -2% | .
COc1ccc(OCCCC(=O)Nc2ccc3c(c2)OCCO3)cc1 | -3% | 1% | 4% | 3% | -4% | 5%
Cc1ccc(/C=N/n2c(-c3cccc(Cl)c3)n[nH]c2=S)o1 | 0% | -2% | ? | 1% | -2% | 2%
COc1ccc(NC(=O)/C=C\C(=O)N(c2ccc(C(C)C)cc2)C(C(=O)NCc2ccco2)c2ccc(C)cc2)cc1 (stereo unspecified) | . | . | -5% | . | 56µM* | .
